Source: ChEMBL document CHEMBL1157539, “Thousands of chemical starting points for antimalarial lead identification” (Nature, 2010)
Values joined by “and” are separate entries in the source; they are usually repeats but may differ in a detail not shown here. Equal values may be shown once.

System: Plasmodium falciparum
Assay: GSK_TCMDC: Inhibition of Plasmodium falciparum 3D7 in whole red blood cells, using parasite LDH activity as an index of growth. Test compounds present at 2uM
Format: functional

| SMILES | Inhibition |
| --- | --- |
| O=C(/C=C/c1ccc(Cl)cc1)NC1CCC(CN2CCC(c3c[nH]c4ccccc34)CC2)CC1 (centres undefined) | 99% and 100% |
| O=P(O)(O)Oc1c(Br)cc(Br)cc1-c1cc(Br)cc(Br)c1O [BROMOFENOFOS] | 97% |
| O=C(/C=C/c1ccc(Cl)c(Cl)c1)NC1CCC(N2CCC(c3c[nH]c4ccc(O)cc34)CC2)CC1 (centres undefined) | 97% |
| Oc1ccc(Cl)cc1CN1CCC(CCOC(c2ccccc2)c2ccc(Cl)cc2)CC1 (centres undefined) | 98% |
| O=C(NC1CCC(CN2CCC(c3c[nH]c4ccccc34)CC2)CC1)c1cc(-c2cccc(Cl)c2)n(-c2ccc(Cl)cc2Cl)n1 (centres undefined) | 81% |
| CCCCCC(C)C(C)c1cc(O)c2c(c1)OC1(C(C)C)CC(O)C(C)C2C1 (centres undefined) | 93% |
| CC(=O)Nc1ccc(OCCN(CC(F)(F)F)c2ccc(C#N)cc2C(F)(F)F)cc1 | 81% |
| COc1ccc(F)cc1-c1csc(N(c2ccc(F)cc2)C2CCNCC2)n1.O=C(O)C(F)(F)F | 94% |
| CC[C@H]1CN2CC[C@H]1C[C@H]2[C@H](O)c1cc(-c2ccc(Cl)c(Cl)c2)nc2ccc(OC)cc12.Cl | 98% |
| COCCNCc1cccc(-c2cccc(CN(C(=O)Nc3ccccc3)C3CCN(Cc4ccccc4)CC3)c2)c1.O=C(O)C(F)(F)F | 100% |
| CN1CCC(O)(c2ccc(Br)cc2)C(C(O)c2ccc(Br)cc2)C1.CS(=O)(=O)O (centres undefined) | 98% |
| CN1CCC(N(C)c2nccc(N3CCN(Cc4cncn4Cc4ccccc4)CC3)n2)CC1 | 100% |
| COC(C(=O)OCCC1CCCN1C)(c1ccccc1)C1CCCCC1 (centres undefined) | 100% |
| OC(CNCc1ccccc1OC(F)F)c1cccc(C(F)(F)F)c1 (centres undefined) | 97% |
| COC(=O)c1ccc(CC(C)NCC(O)c2cc(Cl)c(N)c(Cl)c2)cc1 (centres undefined) | 91% |
| O=C(NC1CCC(CN2CCC(c3c[nH]c4ccccc34)CC2)CC1)NC12CC3CC(CC(C3)C1)C2 (centres undefined) | 96% |
| CC[C@H]1CN2CC[C@H]1C[C@H]2[C@H](O)c1cc(-c2ccccc2C(F)(F)F)nc2ccc(OC)cc12.Cl | 98% |
| O=C1Nc2cccc3c2C1(CCCCCN1CC=C(c2c[nH]c4ccccc24)CC1)CCC3 (centres undefined) | 94% |
| COc1ccc2[nH]cc(C3CC4CCC(C3)N4CCC3CCN(C(=O)/C=C/c4ccc(Cl)c(Cl)c4)CC3)c2c1 (centres undefined) | 100% |
| CC[C@H]1CN2CC[C@H]1C[C@H]2[C@H](O)c1cc(-c2ccccc2F)nc2ccc(OC)cc12.Cl | 99% |

| SMILES | Inhibition |
| --- | --- |
| CC(C)CNCc1cccc(-c2cccc(CN(C(=O)NC3CCCCC3)C3CCN(Cc4ccccc4)CC3)c2)c1.O=C(O)C(F)(F)F | 97% |
| COCC(=O)N(Cc1cccc(-c2ccc(CNCCc3ccccc3)cc2)c1)C1CCN(Cc2ccccc2)CC1.O=C(O)C(F)(F)F | 93% |
| COC(=O)/C=C/c1ccc(CC(C)NCC(O)c2cccc(Cl)c2)cc1 (centres undefined) | 99% |
| O=C(NC1CCN(CC2(c3ccc(Cl)cc3)CCC2)CC1)c1cc[nH]n1 | 96% |
| O=C(NC1CCC(CN2CCC(c3c[nH]c4ccccc34)CC2)CC1)[C@H]1Cc2ccccc2CN1 (some centres undefined) | 89% |
| CCOc1ccc2nccc([C@@H](O)[C@@H]3C[C@@H]4CCN3C[C@@H]4CC)c2c1 [ETHYLHYDROCUPREINE] | 99% |
| CNCCCCCCOc1ccc(CC(C)NCC(O)c2cccc(C(F)(F)F)c2)cc1.Cl (centres undefined) | 100% |
| Cn1cc(CN2CCC(CCOC(c3ccccc3)c3ccccc3)CC2)cn1 | 99% |
| COc1cccc(C(=O)C2CC2CN2CC=C(c3c[nH]c4ccc(OC)nc34)CC2)c1 (centres undefined) | 94% |
| CC(=O)Nc1ccc2[nH]cc(C3CCN(CC4CCN(C(=O)/C=C/c5ccc(Cl)c(Cl)c5)CC4)CC3)c2c1 | 96% |
| O=C(NC1CCC(CN2CCC(c3c[nH]c4ccccc34)CC2)CC1)c1ccc(-c2ccccc2[N+](=O)[O-])o1 (centres undefined) | 100% |
| CC[C@H]1CN2CC[C@H]1C[C@H]2[C@H](O)c1cc(N2CCCC(C(=O)N(CC)CC)C2)nc2ccc(OC)cc12 (some centres undefined) | 100% |
| Cc1csc(-c2ccc3[nH]cc(C4=CCN(C)CC4)c3c2)n1 | 93% |
| Cc1ccc(CC(C)NCC(O)c2cccc(C(F)(F)F)c2)cc1F.Cl (centres undefined) | 97% |
| CN(C(=O)OCc1ccccc1)C1CCC(CCN2CCC3(CC2)C(=O)NCN3c2cccc(C(F)(F)F)c2)(c2ccccc2)CC1 (centres undefined) | 80% |
| Cc1cc2cc(CNCCc3ccccc3Br)ccc2nc1N.Cl | 98% |
| C=C[C@H]1CN2CC[C@H]1C[C@H]2[C@H](O)c1cc(/C=C/c2ccc(F)cc2)nc2ccc(OC)cc12.Cl | 99% |
| CC[C@H]1CN2CC[C@@H]1C[C@H]2[C@H](O)c1cc(-c2c(C)noc2C)nc2ccc(OC)cc12.Cl | 100% |
| CC(Cc1ccc(NC(=O)CCCc2ccccc2)cc1)NCCc1cccc(Cl)c1.Cl (centres undefined) | 94% |
